Compound activity as filed in PubChem.
Pf growth 96h – P. falciparum growth inhibition at 96 hour, primary screen for plastid delayed-death inhibitors | Potency, µM (titrated, usually from 28.7 µM), without a hit: top-dose activity change, negative = inhibition, hits mostly inhibitors | P. falciparum luciferase reporter growth, 96 h | 6.9% of 320,000 active | AID 504834; note: potency is the fitted concentration of half-maximal effect; % is set by controls: 0 for no effect and ±100 for the full control effect
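Compounds incubated with erythrocytes infected by luciferase-expressing P. falciparum (2% hematocrit, 0.05% parasitemia final) for 96 hours, 37 C in 5% CO2. Growth inhibition scored as decreased luciferase luminescence.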
Pf growth 48h – P. falciparum growth inhibition at 48 hours (one generation); AID 504832; P. falciparum luciferase growth in erythrocytes, 48 h; Potency, µM (top dose mostly 28.7 µM), without a hit: at the highest dose activity change, negative = inhibition, usual class: inhibitors; 5.9% of 310,000 active; note: potency is the fitted concentration of half-maximal effect; % is set by controls: 0 for no effect and ±100 for the full control effect
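Luminescence readout; reporter = integrated firefly luciferase in P. falciparum. RBC culture at 2% hematocrit, 0.1% parasitemia final, 37 C/5% CO2; decreased signal taken as growth inhibition.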
Sm TGR inh – S. mansoni TGR enzyme inhibition; AID 485364; Potency, µM (top dose mostly 114 µM), for the others: at the top dose activity change, negative = inhibition, usual class: inhibitors; purified TGR, DTNB reduction, TNB absorbance 405 nm; 3% of 360,000 active; Q962Y6; note: potency is the fitted concentration of half-maximal effect; % is set by controls: 0 for no effect and ±100 for the full control effect; nearly all actives have a fitted effect of over 60% in size
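Kinetic colorimetric format: TGR-catalysed, NADPH-driven DTNB reduction monitored via TNB absorbance. Enzyme dispensed at 20 nM; compound exposure 15 min at room temperature before reaction start.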
SARS PLP yeast – inhibitors of SARS-CoV papain-like protease in yeast; S. cerevisiae expressing SARS-CoV PLpro, growth rescue; Potency, µM (doses to about 32.9 µM), for the others: at the top dose activity, positive = growth rescue, actives largely listed as activators; 0.19% of 330,000 active; AID 485353; calls by dose curve; note: potency is the fitted concentration of half-maximal effect; 0% is about no effect; nearly all actives have a fitted effect of over 55% in size
HCV inhibitor – HCV inhibition | Huh7.5.1 HCVcc-Cre infection, luciferase reporter, 44 h | Potency, µM (doses to about 41.8 µM), for the others: top-dose activity change, negative = inhibition, most hits filed as inhibitors | 3.4% of 340,000 active | AID 651820; note: potency is the fitted concentration of half-maximal effect; % is set by controls: 0 for no effect and ±100 for the full control effect
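Infectious HCVcc-Cre (~0.5 moi) was added to cells just after compound, with cells seeded 4 h earlier at 1,000 per well. Luciferase activity after 44 h culture reported infection; substrate was incubated 15 min at room temperature before reading.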
HCMV antiviral – blocks human cytomegalovirus replication. HFF cells, HCMV-luciferase reporter, 72 h; hits give low values. activity change, negative = inhibition, % at 57.5 µM. 4.5% of 410,000 active; in the data active = activity change below about -60%; inconclusive = no clear call, values can overlap the other calls; inactive = above about -39%; note: % is set by controls: 0 for no effect and ±100 for the full control effect
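Two-dose cell screen: HFF monolayers treated with compounds and infected with luciferase-expressing HCMV at 1 PFU/cell, 72 h at 37C, then lysed for luciferase measurement.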
* hit, by the source's call. A selection: hits, their analogues and other compounds. The true share with any hit is near 15%. Unless noted, calls come from the whole dose curve; as a rule, active = well fitted curve in the direction sought with a large enough effect; inconclusive = small, poorly fitted or top-dose-only effect, or another doubt; inactive = no such curve, though single readings can be large; an effect the other way counts as inactive or inconclusive.

Cc1ccc(S(=O)(=O)N2CC3(O)CN(C(=O)OC(C)C)N(C(=O)OC(C)C)CC3(OC(=O)NC3CCCC3)C2)cc1 (stereo unspecified) was read as HCMV antiviral -8.
CC[C@]12c3[nH]c4ccccc4c3CCN1C(=O)C(CC(=O)NCc1cccc(C(F)(F)F)c1)C[C@@H]2C(=O)N1CCN(C(=O)C2CC2)CC1 (stereo partly specified) was read as SARS PLP yeast -4%, HCV inhibitor inconclusive and HCMV antiviral -2.
Screening Cc1[nH]c2ccccc2c1CCN(Cc1cccnc1)C(=S)Nc1cccc(F)c1 returned Pf growth 96h inconclusive, Pf growth 48h inconclusive, Sm TGR inh 0%, SARS PLP yeast 4%, HCV inhibitor 16µM* and HCMV antiviral -6.
Screening CCCCCC(=O)N1C[C@@H](n2cc(-c3ccc(F)cc3)nn2)[C@H](O)C[C@@H]1c1ccc(OC)cc1 returned HCMV antiviral 5.
For O=C(Nc1nnc([C@H]2C[C@H](O)[C@@H](CO)O2)s1)Nc1ccccc1Oc1ccccc1 the results were HCMV antiviral -15.
CCc1ccccc1NC(=O)Cn1ccn(-c2cc(C)cc(C)c2)c(=O)c1=O was read as Sm TGR inh -7% and HCMV antiviral -64*.
Screening C/C(=N\NC(=O)COc1ccc(C(C)(C)C)cc1)c1ccc(-n2ccnc2)cc1 returned Pf growth 96h 10µM*, Pf growth 48h -78%, Sm TGR inh -1%, SARS PLP yeast -47%, HCV inhibitor -27% and HCMV antiviral 48.
CCOC(=O)N1CCN(C(=O)CS(=O)Cc2nc(-c3ccc(OC)c(OC)c3)oc2C)CC1 (stereo unspecified) was read as Pf growth 96h inconclusive, Pf growth 48h 11%, Sm TGR inh 45µM*, SARS PLP yeast 1%, HCV inhibitor -12% and HCMV antiviral -17.
OC(c1ccccc1)(c1nc(/C=C/c2ccccc2)cs1)C(F)(F)F (stereo unspecified) was read as HCMV antiviral -61*.
O=C(/C=C/c1ccccc1Cl)NCCc1ccc(F)cc1 was read as Pf growth 96h inconclusive, Pf growth 48h 4.7µM*, Sm TGR inh -5%, SARS PLP yeast -12%, HCV inhibitor -9% and HCMV antiviral -21.
For COc1ccc(CCNC(=O)CSCc2nc(-c3ccc(OC)c(OC)c3)oc2C)cc1OC the results were Sm TGR inh -10% and HCMV antiviral -2.
`CCOc1c(Br)cc(CNC2CCCCCCC2)cc1OC` gave Pf growth 96h 6%, Pf growth 48h 10µM*, Sm TGR inh 4%, SARS PLP yeast 0%, HCV inhibitor 11µM* and HCMV antiviral -11.
Cn1cccc1Cc1nnc(SCC(=O)N2CCN(c3ccccc3)CC2)n1-c1ccc(F)cc1 was read as Pf growth 96h 1.5µM*, Pf growth 48h inconclusive, Sm TGR inh -36%, SARS PLP yeast 0%, HCV inhibitor 7% and HCMV antiviral -18.
Screening O=S(=O)(c1ccc(Cl)cc1)N1CCc2ccccc21 returned Pf growth 96h -16%, Pf growth 48h 39%, Sm TGR inh -15%, SARS PLP yeast -7%, HCV inhibitor -9% and HCMV antiviral -23.
CC1CCCCC1N(C)C1CCN(C(=O)CNC(=O)/C=C/c2cccc(Cl)c2)CC1 (stereo unspecified) was read as Pf growth 96h -6%, Pf growth 48h inconclusive, Sm TGR inh 35µM*, SARS PLP yeast 3%, HCV inhibitor inconclusive and HCMV antiviral -100*.
Cc1onc(-c2ccccc2)c1C(=O)N1CCCN2C(=O)c3ccccc3C21 (stereo unspecified) was read as Pf growth 96h 10µM*, Pf growth 48h inconclusive, Sm TGR inh -3%, SARS PLP yeast -1%, HCV inhibitor 14% and HCMV antiviral -7.
`COC(=O)CSCc1nc(-c2ccc(C(=O)OC)cc2)oc1C` gave Sm TGR inh -1% and HCMV antiviral -63*.
CC(C)(C)CN1CCNC(=O)C1CC(=O)N1CCOc2ccccc2C1 (stereo unspecified) was read as Pf growth 96h inconclusive, Pf growth 48h -3%, Sm TGR inh 40µM*, SARS PLP yeast 0%, HCV inhibitor 7% and HCMV antiviral inconclusive.
`Cc1ccc(N2CC(C(=O)Nc3ccc4c(c3)OCO4)CC2=O)cc1` (stereo unspecified) gave Pf growth 96h 10%, Pf growth 48h -3%, Sm TGR inh 1%, SARS PLP yeast 3%, HCV inhibitor 8% and HCMV antiviral 8.
Cc1cc(C)cc(NC(=O)Cn2nnc(C(=O)NCc3ccc4c(c3)OCO4)c2N)c1 was read as Pf growth 96h 0.1µM*, Pf growth 48h 32%, Sm TGR inh 1%, SARS PLP yeast 0%, HCV inhibitor 0% and HCMV antiviral -21.
O=C(CC1NCCNC1=O)Nc1ccc([N+](=O)[O-])cc1 (stereo unspecified) was read as Pf growth 96h 33%, Pf growth 48h 8%, Sm TGR inh 6%, SARS PLP yeast 1%, HCV inhibitor 4% and HCMV antiviral -5.
For Nc1nc(N)c2cc([N+](=O)[O-])ccc2n1 the results were HCV inhibitor inconclusive and HCMV antiviral -14.
`CCCCc1ccc(/C=C2\C(=O)c3ccccc3C(O)=C2C(=O)OCC)cc1` gave Pf growth 96h inconclusive, Pf growth 48h inconclusive, Sm TGR inh 11µM*, SARS PLP yeast -40% and HCV inhibitor inconclusive.
`CCN(CC)CCNCC(O)(c1ccc(Cl)cc1)c1ccc(Cl)cc1` gave Pf growth 96h 12µM*, Pf growth 48h inconclusive, Sm TGR inh -12%, SARS PLP yeast -1%, HCV inhibitor inconclusive and HCMV antiviral -23.
Screening C[C@@H](CO)NC(=O)c1nc[nH]c1C(=O)N[C@H](C)c1ccccc1 returned HCMV antiviral 1.
For CCCCS(=O)(=O)Nc1ccc(Cc2ccncc2)cc1 the results were Pf growth 96h -1%, Pf growth 48h -1%, Sm TGR inh -6%, SARS PLP yeast 1%, HCV inhibitor inconclusive and HCMV antiviral -37.
